Assay results from PubChem BioAssay (NCI).
Compounds without any hit were thinned out: in the full panel of roughly 79,000, 15% have a hit. Unmarked numbers belong to inactive results. Rule as the data show it: active = growth inhibition above about 70%; inactive = the rest.

Test: NCI Yeast Anticancer Drug Screen. Data for the rad50 strain (AID 155);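 also: 0% = growth of vehicle-only cultures of the same strain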
Conditions: S. cerevisiae rad50 strain growth inhibition; at 50.0 µM; hits give high values
Procedure, shortened: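 Yeast carrying a defined DNA repair defect were exposed to test compounds, and growth was compared with vehicle-treated controls to give percent inhibition.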

Q: With `C=C(C)CN(Cc1ccccc1)C1CCCCCCC1` as the molecule, how does the growth inhibition read?
A: -7.55%

Q: With `CCN(CC)CCOC(=O)Cc1cccc2c(=O)cc(-c3ccc(OC)cc3)oc12` as the molecule, how does the growth inhibition read?
A: 50.4%

Q: For `CCOC(=O)c1ccc(NCCCc2c(C)nc(N)[nH]c2=O)cc1`, which growth inhibition is on record?
A: 5.25%

Q: For `O=C(CC1=NC2NN(c3ccccc3)C(=O)C2=C1CC(=O)C(c1ccccc1)c1ccccc1)C(c1ccccc1)c1ccccc1` (stereo unspecified), which growth inhibition is on record?
A: 51.9%

Q: Which growth inhibition does the source give for `CCN1CC(O)c2cc(N=NC(N)=O)c(O)cc21` (stereo unspecified) here?
A: -3.3%

Q: With `Cc1cc(=O)c2cc(Cc3ccc(N)cc3)ccc2[nH]1` as the molecule, how does the growth inhibition read?
A: 8.35%

Q: With `O=C1C(Cl)N(c2c(Cl)cccc2Cl)C1c1c[nH]c2ccccc12` (stereo unspecified) as the molecule, how does the growth inhibition read?
A: -35.5%

Q: For `COc1ccc(-n2c(=O)c(N=Nc3ccccc3)c(O)n(-c3ccccc3OC)c2=S)cc1`, which growth inhibition is on record?
A: 39.5%

Q: Which growth inhibition does the source give for `CC(C)C(=O)CC(c1ccc(Cl)cc1)N1N=C(C(C)C)CC1c1ccc(Cl)cc1` (stereo unspecified) here?
A: 8.05%

Q: Which growth inhibition does the source give for `CCOC(=O)C(C#N)C(=O)c1ccccc1-c1ccccc1[N+](=O)[O-]` (stereo unspecified) here?
A: 7.9%

Q: For `O=C(C[n+]1ccncc1)c1ccc2c(c1)CCCC2`, which growth inhibition is on record?
A: -8.7%

Q: With `CN(C)Cc1ccc2ccccc2c1CC(O)(c1ccccc1)c1ccccc1` as the molecule, how does the growth inhibition read?
A: 26.3%

Q: Which growth inhibition does the source give for `CCC(=O)N1NC(=O)C(CC)(CC)C1=O` here?
A: -1.95%

Q: With `CC1=NN(c2ccccc2)C(=O)/C1=C1\SC(c2ccccc2)(c2ccccc2)c2ccccc21` as the molecule, how does the growth inhibition read?
A: -29.4%

Q: For `CC(C)(C)n1nnnc1N`, which growth inhibition is on record?
A: -8.55%

Q: Which growth inhibition does the source give for `O=Cc1ccc(OCc2cccc([N+](=O)[O-])c2)cc1` here?
A: 6.6%
